From PubChem
Shown are actives, neighbours in structure and some others; about 1.7% of the full set was active somewhere.
ALOX12 inh: ALOX12 (human) lipoxygenase inhibition. P18054. purified 12hLO, xylenol orange hydroperoxide absorbance. Potency, µM (series often up to 108 µM), inactives show at the top dose activity change, negative = inhibition, usual class: inhibitors. actives 1.1% (n = 580,000). AID 1671190; further: on the % scale 0 is the no-effect control and ±100 the full control effect
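Purified human 12hLO (150 nM final) in 25 mM Hepes, 0.01% Triton X-100, pH 7.0 was preincubated 15 min at room temperature with compound. Then 40 uM arachidonic acid was added, 30 min. Hydroperoxide was read by Fe-XO absorbance ratio 573/405 nm.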
rTrxR1 inhibitor: rat TrxR1 inhibition; AID 588453; actives 1% (n = 390,000); Potency, µM (highest dose often 114 µM), without a hit: top-dose activity change, negative = inhibition, hits mostly inhibitors; recombinant rTrxR1, NADPH fluorescence consumption, selenite substrate; O89049; further: on the % scale 0 is the no-effect control and ±100 the full control effect; nearly all actives have a fitted effect of over 65% in size
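Rat TrxR1 (90 nM in the dispensed reagent) was pre-reduced with 400 uM NADPH for 5 min at room temperature, then incubated with compound for 15 min. After 400 uM selenite was added, NADPH fluorescence (Ex 340/Em 450 nm) was followed for 8 min.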
Anesthetic bind: candidate novel general anesthetic via apoferritin binding; P02791; apoferritin/1-aminoanthracene competitive binding, fluorescence; Potency, µM (doses to about 77.5 µM), inactives show at the top dose activity change, negative = displacement, usual class: inhibitors; actives 0.074% (n = 350,000); further: on the % scale 0 is the no-effect control and ±100 the full control effect; nearly all actives have a fitted effect of over 20% in size
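10 uM apoferritin + 50% sat. 1-AMA, PBS; cpd 10 min RT; Ex380/Em535 endpoint; normalized to free probe vs complex; 4-param Hill fit; propofol titration as pos. ctrl.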
mIDH1 inhibitor: inhibitors of human mutant IDH1 R132H. O75874. IDH1-R132H enzyme, NADPH consumption, diaphorase/resazurin fluorescence. Potency, µM (top dose mostly 76.6 µM), inactives show top-dose activity change, negative = inhibition, most hits filed as inhibitors. actives 0.093% (n = 390,000); further: on the % scale 0 is the no-effect control and ±100 the full control effect; nearly all actives have a fitted effect of over 65% in size
Target sequence (O75874 whole entry R132H, stated change not applied): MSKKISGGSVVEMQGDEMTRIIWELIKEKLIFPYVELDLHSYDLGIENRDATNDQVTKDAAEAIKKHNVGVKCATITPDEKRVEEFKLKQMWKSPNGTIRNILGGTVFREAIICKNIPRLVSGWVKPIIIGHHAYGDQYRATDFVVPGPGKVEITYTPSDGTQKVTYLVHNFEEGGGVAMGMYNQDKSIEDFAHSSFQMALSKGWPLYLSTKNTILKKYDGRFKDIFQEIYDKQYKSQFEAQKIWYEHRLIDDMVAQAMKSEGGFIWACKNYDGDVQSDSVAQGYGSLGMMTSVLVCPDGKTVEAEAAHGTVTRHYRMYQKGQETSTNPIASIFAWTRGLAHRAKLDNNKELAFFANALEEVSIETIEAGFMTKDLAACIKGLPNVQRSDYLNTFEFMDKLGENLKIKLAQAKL
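IDH1-R132H (0.5 ug/mL dispensed) in pH 7.5 Tris buffer was preincubated 30 min with compound, then given a substrate mix of 0.016 mM NADPH and 2 mM alpha-KG for 80 min at room temperature; remaining NADPH was read by diaphorase/resazurin fluorescence.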
GRP78 ERSR act: ER stress response induction in glioma; actives 0.02% (n = 420,000); U87-MG GRP78 promoter luciferase reporter, 16 h; Potency, µM, for inactives: at the highest dose activation, actives largely listed as activators; further: series mostly up to about 76 µM; % of control where 0% means no effect; nearly all actives have a fitted effect of over 35% in size
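Stably transfected U87-MG glioma cells carrying a GRP78-based luciferase sensor; 16 h compound incubation. Luminescence end-point read 10 min after Bright-Glo addition at room temperature.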
TrxR1 substrate: substrates of rat thioredoxin reductase 1; O89049; purified TrxR1 substrate turnover, NADPH consumption readout; Potency, µM (series often up to 114 µM), inactives show at the top dose activity change, negative = substrate turnover; actives 0.01% (n = 390,000); AID 588456; further: on the % scale 0 is the no-effect control and ±100 the full control effect; nearly all actives have a fitted effect of over 50% in size
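Rat TrxR1, dispensed at 90 nM, was prereduced with 400 uM NADPH (final) for 5 min at ~22 deg C, then incubated with compound 15 min before 400 uM selenite. A first-read NADPH fluorescence drop versus no-compound background flagged substrates.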
Starred values were filed as active, the others as inactive; ? = inconclusive; . = no result shown; ! = a repeat was not active; [ ] = remark or other dose. The call rests on the fitted dose curve; in most records, active means well fitted curve in the direction sought with a large enough effect; inconclusive means small, poorly fitted or top-dose-only effect, or another doubt; inactive means no such curve, though single readings can be large; an effect the other way counts as inactive or inconclusive. Potency means the concentration at half of the fitted maximal effect.

SMILES	ALOX12 inh	rTrxR1 inhibitor	Anesthetic bind	mIDH1 inhibitor	GRP78 ERSR act	TrxR1 substrate
Fc1ccc(/C=N/Nc2ccc(Cl)c(Cl)c2)cc1F	5µM*	.	.	.	.	.
C=C(C)C(=O)Nc1cccc(C2=NOC3(C2)C[C@@H](C(N)=O)N(C(=O)C(=C)C)C3)c1 (some centres undefined)	-7%	-18%[57.1 µM]	-5%	-6%	-2%	-5%[57.1 µM]
CNC(=S)N/N=C/c1cn(CCOc2cccc(OC)c2)c2ccccc12	35µM*	12%[57.1 µM]	114%	-1%	1%	12%[57.1 µM]
Cc1ccc(Sc2oc(/C=C(/C#N)c3nc4ccccc4[nH]3)cc2Br)cc1	-12%	.	.	.	.	.
S=C(NCC1CCCCC1)Nc1ccc(Oc2ccccc2)cc1	40µM*	4%	-7%	0%	0%	2%
O=C(c1ccsc1)N(Cc1ccco1)C1CC1	35µM*	.	.	.	.	.
CCN(CC)C(=S)SCC(=O)c1ccc(Br)cc1	?	16%	?	3%	-1%	2%
Cn1c(=O)c2[nH]c(=S)n(Cc3ccccc3)c2n(C)c1=O	?	?	.	1%	-1%	-2%
COc1ccccc1-c1cc(C(F)(F)F)nc(S(=O)(=O)CCCC(=O)NC(C)C)n1	14%	18µM*	-8%	10%	?	18%
Cc1ccc2cc(CN(C(=O)c3ccco3)c3ccccc3C)c(=O)[nH]c2c1	336%	?	-24%	1%	-3%	16%[57.1 µM]
O=C(c1csc(Br)c1)N(Cc1ccncc1)C1CC1	-1%	.	.	.	.	.
Cc1cc(-c2csc3nc[nH]c(=S)c23)cc(C)c1C	28µM*	12%[57.1 µM]	-23%	-19%	-9%	8%[57.1 µM]
O=c1[nH][nH]c(=S)n1C1CCCCC1	.	-12%[57.1 µM]	0%	10%	-2%	-6%[57.1 µM]
CC1=NOC(=O)/C1=C\c1ccc(-c2cccc(Cl)c2)o1	.	?	?	37µM*	-13%	-1%
O=C1C(Cl)=C(NCCc2ccccc2)C(=O)N1CCc1ccccc1	?	-12%	-7%	1%	-1%	-5%
CN1CCN(c2nccc3[nH]c(-c4cccc(F)c4)nc23)CC1	19%	.	.	.	.	.
Cc1ccc(NC(=O)C2Cc3ccccc3CN2C(=O)c2ccco2)cc1S(=O)(=O)N(C)C (centres undefined)	-18%	?	5%	3%	-3%	1%
CC(=O)O[C@@H]1[C@@]2(C)O[C@H]2CC[C@]23O[C@H]2[C@H](OC3=O)C2=C(C)C(=O)O[C@@]21O	8%	50µM*	16%	22%	-5%	18%
C/C(=N\NC(=S)Nc1ccccc1C)c1cc2ccccc2o1	20µM*	-3%	-4%	-1%	0%	0%
COc1ccc(C2COc3cc(O)ccc3C2)c(OC)c1O (centres undefined)	35µM*	14%	.	10%	-2%	8%
COC(=O)C1C=CC(OC2OC(COC(C)=O)C(OC(C)=O)C(OC(C)=O)C2OC(C)=O)n2c(=O)n(-c3ccccc3)c(=O)n21 (centres undefined)	?	11µM*	.	3%	-14%	-3%
O=C(CSc1ccc(-c2nc3ccccc3[nH]2)cn1)N1CCN(C(=O)c2ccco2)CC1	?	1.4µM*	-12%	11%	-3%	37%
Cc1ccc2occ(/C=N/NC(=O)c3ccc(Cl)cc3)c(=O)c2c1	0%	5%	-11%	2%	0%	0%
Cc1ccc(NNC(N)=S)cc1Cl	28µM*	-4%	-7%	5%	0%	4%
Cc1cccc(-c2noc(CCC(=O)NCc3ccco3)n2)c1	-14%	9%	-8%	0%	-2%	-6%[57.1 µM]
Cn1c(C23CC4CC(CC(C4)C2)C3)n[nH]c1=S	?	-12%	?	2%	-4%	-7%
COc1ccc(/C=C2\CCC(C3CCCC3)C2=O)cc1 (centres undefined)	-38%	-2%[57.1 µM]	2%	-4%	-1%	6%[57.1 µM]
CN(C)CCNC(=O)/C(=C/c1ccc(-c2ccc(Cl)cc2Cl)o1)NC(=O)c1ccccc1	45µM*	0%	0%	2%	-14%	5%
